From PubChem BioAssay (EPA / NIEHS) come the findings set out here.

What all share (conditions): mRNA level, 48 h; actives raise or lower the signal
Read-out in experiment [1]: Nuclear factor NF-kappa-B p105 subunit (Homo sapiens) (UniProt P19838)
Put plainly: LTEA_HepaRG_NFKB1: Life Technologies and Expression Analysis (LTEA) Assay for Nuclear Factor Kappa B Subunit 1 (NFKB1) using HepaRG (AID 2283521).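 As to outcome: TaqMan qRT-PCR transcript normalised to ACTB GAPDH and POLR2A housekeeping genes.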 The essentials: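 Differentiated human HepaRG cells in serum-free induction medium with 0.5% DMSO were exposed for 48 h to eight half-log concentrations, top 100 uM, in duplicate. NFKB1 mRNA measured by Fluidigm TaqMan qRT-PCR, normalised to ACTB, GAPDH and POLR2A; bidirectional fit versus DMSO.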

Read-out in experiment [2]: Protein phosphatase 2A (PPP2R4), PTPA (gene 5524)
Put plainly: LTEA_HepaRG_PPP2R4: Life Technologies and Expression Analysis (LTEA) Assay for Protein phosphatase 2A (PPP2R4) using HepaRG (AID 2283522). The method in brief: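 Differentiated human HepaRG cells in serum-free induction medium were exposed 48 h to 8 concentrations (top 100 µM, half-log steps, duplicate) in 0.5% DMSO. PPP2R4 mRNA was measured by TaqMan qRT-PCR, normalised to ACTB, GAPDH and POLR2A, and fitted bidirectionally versus DMSO.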

Read-out in experiment [3]: Phosphatase and tensin (PTEN), PTEN (gene 5728)
Briefly: LTEA_HepaRG_PTEN: Life Technologies and Expression Analysis (LTEA) Assay for Phosphatase and tensin (PTEN) using HepaRG (AID 2283523). The method in brief:
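HepaRG cells, 48 h after plating, exposed in duplicate for 48 h in serum-free induction medium to 8 half-log concentrations up to 100 uM (0.5% DMSO). PTEN mRNA by qRT-PCR, normalized to ACTB, GAPDH, POLR2A; bidirectional fit versus DMSO.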

Read-out in experiment [4]: solute carrier (SLC22A1), SLC22A1 (gene 6580)
Briefly: LTEA_HepaRG_SLC22A1: Life Technologies and Expression Analysis (LTEA) Assay for solute carrier (SLC22A1) using HepaRG (AID 2283524). The essentials:
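Differentiated human HepaRG cells in serum-free induction medium, exposed 48 h in duplicate to 8-point half-log series from 100 µM top in 0.5% DMSO. SLC22A1 mRNA by TaqMan qRT-PCR normalized to ACTB, GAPDH, POLR2A; bidirectional fit versus DMSO.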

Read-out in experiment [5]: Pyruvate Dehydrogenase Kinase 4 (PDK4), PDK4 (gene 5166)
Put plainly: LTEA_HepaRG_PDK4: Life Technologies and Expression Analysis (LTEA) Assay for Pyruvate Dehydrogenase Kinase 4 (PDK4) using HepaRG (AID 2283525). The method in brief:
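HepaRG cells plated 48 h, then switched to serum-free induction medium and exposed in duplicate for 48 h to 8 half-log concentrations from 100 uM in 0.5% DMSO. PDK4 mRNA measured by qRT-PCR, normalized to ACTB, GAPDH and POLR2A; bidirectional fit versus DMSO.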

Read-out in experiment [6]: NAD(P)H dehydrogenase [quinone] 1 (NQO1), NQO1 (gene 1728)
Briefly: LTEA_HepaRG_NQO1: Life Technologies and Expression Analysis (LTEA) Assay for NAD(P)H dehydrogenase [quinone] 1 (NQO1) using HepaRG (AID 2283526). The essentials: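 Differentiated human HepaRG cells in serum-free induction medium, dosed in duplicate for 48 h at 8 half-log concentrations up to 100 uM in 0.5% DMSO. NQO1 mRNA by qRT-PCR normalized to ACTB, GAPDH, POLR2A; bidirectional fit versus DMSO baseline.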

Read-out in experiment [7]: Nuclear factor erythroid 2-related factor 2 (Homo sapiens) (UniProt Q16236)
Put plainly: LTEA_HepaRG_NFE2L2: Life Technologies and Expression Analysis (LTEA) Assay for Nuclear factor erythroid 2-related factor 2 (NFE2L2) Transcription Factor using HepaRG (AID 2283527).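 As to outcome: TaqMan qRT-PCR transcript level normalised to ACTB GAPDH and POLR2A housekeeping genes.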 The essentials: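 Differentiated human HepaRG cells, serum-free induction medium, exposed 48 h in duplicate to eight half-log concentrations up to 100 uM in 0.5% DMSO. NFE2L2 mRNA by Fluidigm TaqMan qRT-PCR, normalised to ACTB, GAPDH, POLR2A; bidirectional change versus DMSO.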

Read-out in experiment [8]: succinate dehydrogenase complex iron sulfur subunit B (SDHB), SDHB (gene 6390)
Put plainly: LTEA_HepaRG_SDHB: Life Technologies and Expression Analysis (LTEA) Assay for succinate dehydrogenase complex iron sulfur subunit B (SDHB) using HepaRG (AID 2283528). The method in brief:
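HepaRG cells (~100,000/well, plated 48 h) exposed in duplicate for 48 h in serum-free induction medium to 8-point half-log series from 100 uM in 0.5% DMSO; mRNA by qRT-PCR normalised to ACTB, GAPDH, POLR2A; bidirectional fit versus DMSO.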

Read-out in experiment [9]: Signal transducer and activator of transcription 3 (Homo sapiens) (UniProt P40763)
Briefly: LTEA_HepaRG_STAT3: Life Technologies and Expression Analysis (LTEA) Assay for Signal transducer and activator of transcription (STAT3) using HepaRG (AID 2283529). The essentials:
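Differentiated HepaRG cells, serum-free induction medium, dosed 48 h in duplicate, 8 half-log concentrations from 100 uM in 0.5% DMSO. STAT3 mRNA by qRT-PCR, normalised to ACTB, GAPDH, POLR2A; bidirectional fit versus DMSO.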

Read-out in experiment [10]: solute carrier (SLCO1B1), SLCO1B1 (gene 10599)
Briefly: LTEA_HepaRG_SLCO1B1: Life Technologies and Expression Analysis (LTEA) Assay for solute carrier (SLCO1B1) using HepaRG (AID 2283530). The method in brief: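 Gain or loss of SLCO1B1 mRNA is fitted against the 0.5% DMSO vehicle in human HepaRG liver cells treated 48 h at up to 100 uM in half-log steps. Expression comes from qRT-PCR normalized to endogenous controls.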

Activity calls are given as the source filed them. The calls were made as follows: active = hit-call score of the fitted dose curve at least 0.9, where 1 is the maximum; inactive = score below 0.9.

Sequence of Nuclear factor erythroid 2-related factor 2 (Homo sapiens) (Q16236 whole entry, looked up): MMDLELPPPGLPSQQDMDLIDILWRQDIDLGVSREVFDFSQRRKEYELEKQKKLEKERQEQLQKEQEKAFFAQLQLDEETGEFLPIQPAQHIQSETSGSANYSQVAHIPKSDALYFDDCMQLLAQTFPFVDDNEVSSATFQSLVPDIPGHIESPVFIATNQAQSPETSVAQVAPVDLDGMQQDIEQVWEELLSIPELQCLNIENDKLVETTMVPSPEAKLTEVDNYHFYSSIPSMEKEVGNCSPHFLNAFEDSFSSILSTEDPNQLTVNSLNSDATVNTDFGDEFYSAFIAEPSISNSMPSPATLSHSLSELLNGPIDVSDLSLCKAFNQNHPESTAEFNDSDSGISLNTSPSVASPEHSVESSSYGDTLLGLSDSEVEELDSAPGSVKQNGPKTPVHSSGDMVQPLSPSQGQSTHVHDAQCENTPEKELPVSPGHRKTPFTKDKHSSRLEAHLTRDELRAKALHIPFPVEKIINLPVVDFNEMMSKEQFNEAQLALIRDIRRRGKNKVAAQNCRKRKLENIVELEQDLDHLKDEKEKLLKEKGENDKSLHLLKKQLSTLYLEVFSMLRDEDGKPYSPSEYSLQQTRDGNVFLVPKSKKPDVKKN
Sequence of Nuclear factor NF-kappa-B p105 subunit (Homo sapiens) (P19838 whole entry, looked up): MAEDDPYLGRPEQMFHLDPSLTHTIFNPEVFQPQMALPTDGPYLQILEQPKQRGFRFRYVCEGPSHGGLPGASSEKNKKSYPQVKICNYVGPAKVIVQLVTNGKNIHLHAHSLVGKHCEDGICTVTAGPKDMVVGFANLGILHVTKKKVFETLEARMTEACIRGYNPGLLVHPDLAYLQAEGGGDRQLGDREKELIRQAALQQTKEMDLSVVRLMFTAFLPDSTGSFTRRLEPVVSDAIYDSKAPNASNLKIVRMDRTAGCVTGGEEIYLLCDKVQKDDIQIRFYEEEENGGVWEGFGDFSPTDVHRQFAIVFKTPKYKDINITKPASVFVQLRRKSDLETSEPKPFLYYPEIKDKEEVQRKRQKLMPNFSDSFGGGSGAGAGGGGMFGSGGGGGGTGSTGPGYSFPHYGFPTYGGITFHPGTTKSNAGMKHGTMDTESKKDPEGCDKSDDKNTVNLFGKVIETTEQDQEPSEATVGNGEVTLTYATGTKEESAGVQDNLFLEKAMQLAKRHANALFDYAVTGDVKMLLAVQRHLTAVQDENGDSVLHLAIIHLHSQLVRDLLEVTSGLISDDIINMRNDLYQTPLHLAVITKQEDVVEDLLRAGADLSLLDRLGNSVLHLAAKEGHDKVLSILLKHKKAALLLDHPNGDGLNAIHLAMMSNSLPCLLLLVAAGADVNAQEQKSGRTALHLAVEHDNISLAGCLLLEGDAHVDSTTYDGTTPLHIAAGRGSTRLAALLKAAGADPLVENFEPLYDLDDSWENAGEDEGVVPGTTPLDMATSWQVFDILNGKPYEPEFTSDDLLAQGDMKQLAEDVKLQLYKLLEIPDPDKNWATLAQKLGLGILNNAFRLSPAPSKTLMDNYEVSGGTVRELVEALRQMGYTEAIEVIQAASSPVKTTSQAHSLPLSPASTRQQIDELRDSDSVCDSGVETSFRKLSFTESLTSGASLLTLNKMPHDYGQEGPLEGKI
Sequence of Signal transducer and activator of transcription 3 (Homo sapiens) (P40763 whole entry, looked up): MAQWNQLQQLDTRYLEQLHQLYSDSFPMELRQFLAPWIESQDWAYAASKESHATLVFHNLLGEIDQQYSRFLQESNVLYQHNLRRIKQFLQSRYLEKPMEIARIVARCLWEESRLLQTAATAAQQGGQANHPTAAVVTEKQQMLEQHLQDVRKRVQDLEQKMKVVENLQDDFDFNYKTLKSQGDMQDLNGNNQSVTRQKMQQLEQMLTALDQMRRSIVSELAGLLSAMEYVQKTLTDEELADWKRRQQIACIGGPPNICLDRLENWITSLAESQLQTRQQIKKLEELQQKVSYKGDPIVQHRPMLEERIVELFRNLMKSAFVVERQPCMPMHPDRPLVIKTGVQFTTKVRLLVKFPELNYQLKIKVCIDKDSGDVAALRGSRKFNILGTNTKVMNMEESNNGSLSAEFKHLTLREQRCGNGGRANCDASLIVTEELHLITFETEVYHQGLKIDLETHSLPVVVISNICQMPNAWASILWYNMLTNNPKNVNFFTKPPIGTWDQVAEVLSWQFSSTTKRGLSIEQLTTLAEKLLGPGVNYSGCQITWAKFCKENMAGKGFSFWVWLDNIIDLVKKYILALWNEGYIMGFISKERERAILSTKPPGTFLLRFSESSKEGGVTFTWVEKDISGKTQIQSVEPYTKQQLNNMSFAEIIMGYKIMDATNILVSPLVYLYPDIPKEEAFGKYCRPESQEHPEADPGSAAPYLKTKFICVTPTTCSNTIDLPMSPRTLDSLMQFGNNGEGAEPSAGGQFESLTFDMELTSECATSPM

On to `CC(C)C1(C)N=C(c2nc3ccccc3cc2C(=O)O)NC1=O` (stereo not given), for which the call in experiment [1], in experiment [2], in experiment [3], in experiment [4], in experiment [5] and in experiment [6] was inactive. In addition, the outcome in experiment [7], in experiment [8], in [9] and in experiment [10] was inactive.
For the molecule `COc1nc(NC(C)C)nc(NC(C)C)n1`, the outcome in experiment [1], in [2], in [3], in [4], in experiment [5] and in experiment [6] was inactive. Also, the molecule was called inactive in experiment [7], in experiment [8], in experiment [9] and in experiment [10].
By AC50 is commonly meant the midpoint of the concentration-response curve, whichever way the signal moves. With `COC(=O)C(C)Oc1ccc(Oc2ccc(Cl)cc2Cl)cc1` (stereo not given), the call in [1], in experiment [2], in experiment [3], in experiment [6], in [7] and in experiment [8] was inactive. Also, the call in experiment [9] and in [10] was inactive. Further, the AC50 in experiment [4] was 50 µM (active); in [5], 32.6 µM (active).
As for `O=C(O)COc1nc(Cl)c(Cl)cc1Cl`, the outcome in [1], in experiment [2], in experiment [3], in experiment [4], in experiment [6] and in [7] was inactive. The molecule was classed as inactive in experiment [8], in [9] and in experiment [10]. The AC50 in [5] is 51 µM (active).
For the molecule `Cc1ccc(-c2c(Cl)nc(C#N)n2S(=O)(=O)N(C)C)cc1`, the AC50 in experiment [1] was 50 µM (active); in experiment [2] it was 32.2 µM (active); in [3] it was 16.8 µM (active); in [4], 50 µM (active); in experiment [5], 50 µM (active); in experiment [8], 2.73 µM (active). For the same molecule, the AC50 in experiment [9] was 18.4 µM (active); in experiment [10], 31.1 µM (active). Besides, the outcome in experiment [6] and in experiment [7] was inactive.
Consider `N#Cc1cc(Br)c(O)c(Br)c1`, for which the AC50 in experiment [1] was 5.8 µM (active); in experiment [2] it was 10.7 µM (active); in [3], 26.1 µM (active); in experiment [4], 16.2 µM (active); in experiment [5], 9.64 µM (active); in [6] it was 11.9 µM (active). The AC50 is 10.3 µM (active) in experiment [7], 7.28 µM (active) in experiment [8], 3.27 µM (active) in [9] and 17.8 µM (active) in experiment [10].
For `CCCCNC(=O)n1c(NC(=O)OC)nc2ccccc21`, the outcome in [1], in experiment [2], in [3], in experiment [4], in experiment [5] and in experiment [6] was inactive. For the same molecule, the result in experiment [7], in experiment [8], in [9] and in experiment [10] was inactive.
For the molecule `O=C(Nc1ccccc1)Nc1ccnc(Cl)c1`, the AC50 in experiment [1] was 39.2 µM (active); in [2] it was 77.7 µM (active); in experiment [3], 75.2 µM (active); in [4] it was 68 µM (active); in experiment [6], 82.6 µM (active); in experiment [7] it was 82.3 µM (active). Moreover, the AC50 in [8] was 94 µM (active); in experiment [9], 42.6 µM (active); in experiment [10], 82.1 µM (active). Also, in [5], the molecule was called inactive.
Take `CC(C)Oc1cc(-n2nc(C(C)(C)C)oc2=O)c(Cl)cc1Cl`: the molecule was called inactive in [1], in [2], in experiment [3], in [6], in experiment [7] and in [8]. The outcome in [9] and in [10] was inactive. The AC50 is 42.8 µM (active) in experiment [4] and 11.6 µM (active) in experiment [5].
Take `CCCCC(CC)COC(=O)c1ccccc1C(=O)OCC(CC)CCCC` (stereo not given): the molecule was classed as inactive in [1], in experiment [2], in experiment [3], in experiment [4], in [5] and in experiment [6]. Also, the outcome in [7], in experiment [8], in experiment [9] and in [10] was inactive.
Turning to `CCc1nn(C)c(C(=O)NCc2ccc(C(C)(C)C)cc2)c1Cl`, the outcome in experiment [1], in experiment [2], in experiment [8] and in experiment [9] was inactive. The AC50 was 50 µM (active) in [3]; 4.52 µM (active) in [4]; 0.723 µM (active) in [5]; 50 µM (active) in experiment [6]; 10.6 µM (active) in [7]; 31.3 µM (active) in [10].
For `CS/C(C)=N/OC(=O)N(C)SN(C)C(=O)O/N=C(\C)SC`, the call in [1], in experiment [2], in experiment [3], in experiment [4], in [5] and in [6] was inactive. The molecule was classed as inactive in experiment [7], in experiment [8], in [9] and in experiment [10].
